Test results as given in PubChem BioAssay.
The source made the active and inactive calls.

Legend:
Albumin (Bos taurus) = Albumin (Bos taurus) (UniProt P02769); assay: bovine serum albumin binders on microarray, profiling panel, artefact control for SMM control protein annotation, biochemical, small-molecule microarray, Alexa647 label, 635/667 nm fluorescence (AID 1118); conditions: BSA-A647 binding, fluorescence 635 nm, higher = more signal;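 also: score merges 667 nm emission intensity and signal-to-noise per printed compound spot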
[1] = small-molecule microarray binders of probe aXIP, primary screen, biochemical, NeuroSMM set, 635/667 nm fluorescence (AID 1119); conditions: higher = more signal, called active from +8 up or from −8 down;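 also: probe is the protein aXip251-270 applied at 1 µg/mL to compound-printed slides; binding of probe to printed compounds measured as 667 nm fluorescence plus signal to noise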
[2] = small-molecule binders of probe aNOTCH3, primary screen, biochemical, small-molecule microarray, 635/667 nm fluorescence (AID 1120); conditions: higher = more signal;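 also: probe is a biotin-tagged antibody raised against NOTCH3 rather than NOTCH3 protein; score merges spot fluorescence near 667 nm with spot signal to noise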
[3] = small-molecule binders of probe aNOTCH2, primary screen, biochemical, small-molecule microarray, 635/667 nm fluorescence (AID 1121); conditions: higher = more signal;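 also: score merges feature fluorescence read at 667 nm with its signal to noise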
[4] = target: Carbonic anhydrase 2 (Homo sapiens) (UniProt P00918); assay: CAII small-molecule binders, profiling panel, biochemical, small-molecule microarray, Alexa647-labelled CAII (AID 1122); conditions: CAII-A647 binding fluorescence, higher = more signal
[5] = COS7 lysate on small-molecule microarray, probe aHis, 635 nm (AID 1123); conditions: COS7 cell lysate, fluorescence, higher = more signal;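 also: z-score combines 667nm fluorescence intensity with signal-to-noise per printed compound spot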
[6] = compound binding in COS7 lysate, probe aLAP1, primary screen, cell lysate, small-molecule microarray (AID 1124); conditions: probe aLAP1, fluorescence, higher = more signal;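 also: lysate comes from COS7 cells expressing LAP1 and is applied at 0.3 µg/mL; score merges spot fluorescence near 667 nm with signal-to-noise over triplicate slides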
Sam68 (KHDRBS1) = assay: Sam68 small-molecule binders, primary screen, biochemical, small-molecule microarray, 635 nm fluorescence (AID 1125); conditions: small-molecule microarray binding, higher = more signal;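 also: score merges 667 nm channel intensity with signal to noise over triplicate slides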
[7] = test system: Chordin-like protein 2 (CHRDL2); assay: CHRDL2 small-molecule binders, primary screen, biochemical, small-molecule microarray, 635 nm fluorescence (AID 1126); conditions: small-molecule microarray binding, fluorescence 635 nm; higher = more signal;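 also: printed compound slides probed with Chrdl2 protein at 4 µg/mL for 1 h at 4 C; score merges 667 nm emission intensity with signal to noise over three replicate slides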
[8] = target: Concanavalin-A (Canavalia ensiformis) (UniProt P02866); assay: ConA small-molecule binders, primary screen, artefact control for SMM control protein annotation, biochemical, small-molecule microarray, Alexa647 label, 635 nm (AID 1127); conditions: ConA-A647 binding fluorescence, higher = more signal;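 also: z combines 667 nm emission intensity with signal-to-noise across three replicate slides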
[9] = anti-His antibody binders, primary screen, artefact control for SMM control protein annotation, biochemical, small-molecule microarray, 635 nm fluorescence (AID 1128); conditions: anti-His Alexa647 antibody binding, higher = more signal;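 also: score merges feature fluorescence with signal-to-noise for each printed compound spot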
[10] = test system: Human papillomavirus type 1a E7 protein (residues 1-88); assay: HPV1a E7 small-molecule binders, primary screen, biochemical, small-molecule microarray, residues 1-88, 635 nm (AID 1129); conditions: small-molecule microarray binding, fluorescence 635 nm; higher = more signal
[11] = target: Focal adhesion kinase 1 (Homo sapiens) (UniProt Q05397); assay: small-molecule microarray binders of FAK, primary screen, biochemical, 635/667 nm fluorescence, BSA, DTT (AID 1130); conditions: PTK2 binding, 635 nm fluorescence, higher = more signal;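 also: composite of spot emission at 667 nm and signal to noise over triplicate slides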
[12] = test system: Fibrinogen (Alexa647-labelled); assay: fibrinogen binders on compound microarrays, profiling panel, artefact control for SMM control-protein annotation, biochemical, small-molecule microarray, 635/667 nm fluorescence (AID 1131); conditions: fibrinogen-A647 binding fluorescence, higher = more signal;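 also: z-score merges 667 nm fluorescence with per-spot signal-to-noise over triplicate slides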
[13] = target: Follistatin (Homo sapiens) (UniProt P19883); assay: follistatin binders on small-molecule microarrays, primary screen, biochemical, small-molecule microarray, 635/667 nm fluorescence (AID 1132); conditions: FST binding, 635 nm fluorescence, higher = more signal
[14] = target: Fibroblast growth factor 2 (Homo sapiens) (UniProt P09038); assay: FGF2 binders on small-molecule microarrays, primary screen, biochemical, small-molecule microarray, 635/667 nm fluorescence (AID 1133); conditions: small-molecule microarray binding, FGF2, fluorescence 635/667; higher = more signal
[15] = mitochondrial membrane potential change in A549 cells, profiling panel, cell-based, JC-1 fluorescence, basal, 24 h, 100 nL (AID 1138); conditions: higher = more signal;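 also: A549 lung adenocarcinoma cells under basal conditions with no added stimulus; test concentration not given here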
Lefty1 = Lefty1 binders on small-molecule microarrays, primary screen, biochemical, small-molecule microarray, 635/667 nm fluorescence (AID 1139); conditions: small-molecule microarray binding, fluorescence 635/667; higher = more signal
[16] = test system: wheat germ agglutinin (Triticum aestivum), Alexa647-labelled; assay: wheat germ agglutinin binders on compound microarrays, profiling panel, artefact control for SMM control-protein annotation, biochemical, small-molecule microarray, 635/667 nm fluorescence (AID 1140); conditions: WGA-A647 binding, 635 nm fluorescence, higher = more signal;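 also: score merges 667 nm feature emission with signal to noise over triplicate slides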
[17] = target: Luciferin 4-monooxygenase (Photinus pyralis) (UniProt P08659); assay: firefly luciferase enzyme inhibitors, primary screen, biochemical, luminescence, purified enzyme, 2006 set (AID 1141); conditions: SteadyGlo luminescence, 30 min, higher = more signal, called active from +8 up or from −8 down;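 also: cell-free assay with purified firefly luciferase at 100 ng per well in PBS; test concentration not given here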
Sequence of Luciferin 4-monooxygenase (Photinus pyralis) (P08659 whole entry, looked up): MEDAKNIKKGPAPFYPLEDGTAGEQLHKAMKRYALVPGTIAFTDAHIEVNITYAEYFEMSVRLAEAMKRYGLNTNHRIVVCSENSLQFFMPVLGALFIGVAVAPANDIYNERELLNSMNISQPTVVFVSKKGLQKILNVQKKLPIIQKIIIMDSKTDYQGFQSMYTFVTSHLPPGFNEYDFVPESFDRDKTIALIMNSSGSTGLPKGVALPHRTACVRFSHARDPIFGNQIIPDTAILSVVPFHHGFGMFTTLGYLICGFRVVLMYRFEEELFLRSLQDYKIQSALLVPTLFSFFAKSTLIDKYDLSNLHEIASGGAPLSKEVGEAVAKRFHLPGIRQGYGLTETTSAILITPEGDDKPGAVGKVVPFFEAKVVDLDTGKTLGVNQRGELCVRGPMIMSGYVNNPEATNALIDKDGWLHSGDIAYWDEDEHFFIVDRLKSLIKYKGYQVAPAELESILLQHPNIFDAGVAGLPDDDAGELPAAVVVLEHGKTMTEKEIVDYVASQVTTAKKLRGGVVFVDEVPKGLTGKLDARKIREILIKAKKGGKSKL

Sequence of Follistatin (Homo sapiens) (P19883 whole entry, looked up): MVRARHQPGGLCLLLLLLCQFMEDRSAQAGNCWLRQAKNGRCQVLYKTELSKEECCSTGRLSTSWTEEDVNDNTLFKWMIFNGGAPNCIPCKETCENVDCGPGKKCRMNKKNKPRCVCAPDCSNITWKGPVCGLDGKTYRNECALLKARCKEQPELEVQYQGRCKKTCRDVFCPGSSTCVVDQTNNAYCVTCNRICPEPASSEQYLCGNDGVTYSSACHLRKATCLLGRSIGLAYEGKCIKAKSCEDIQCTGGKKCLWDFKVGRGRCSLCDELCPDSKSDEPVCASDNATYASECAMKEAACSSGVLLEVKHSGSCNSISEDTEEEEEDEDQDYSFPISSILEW
Sequence of Fibroblast growth factor 2 (Homo sapiens) (P09038 whole entry, looked up): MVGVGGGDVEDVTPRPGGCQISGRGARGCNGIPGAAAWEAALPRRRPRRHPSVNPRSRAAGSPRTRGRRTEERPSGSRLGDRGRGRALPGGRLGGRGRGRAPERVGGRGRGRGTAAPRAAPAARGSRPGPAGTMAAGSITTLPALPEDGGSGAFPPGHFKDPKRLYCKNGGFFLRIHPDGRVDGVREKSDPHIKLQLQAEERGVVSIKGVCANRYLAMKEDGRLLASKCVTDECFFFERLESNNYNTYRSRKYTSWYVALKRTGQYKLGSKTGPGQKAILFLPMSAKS
Sequence of Focal adhesion kinase 1 (Homo sapiens) (Q05397 whole entry, looked up): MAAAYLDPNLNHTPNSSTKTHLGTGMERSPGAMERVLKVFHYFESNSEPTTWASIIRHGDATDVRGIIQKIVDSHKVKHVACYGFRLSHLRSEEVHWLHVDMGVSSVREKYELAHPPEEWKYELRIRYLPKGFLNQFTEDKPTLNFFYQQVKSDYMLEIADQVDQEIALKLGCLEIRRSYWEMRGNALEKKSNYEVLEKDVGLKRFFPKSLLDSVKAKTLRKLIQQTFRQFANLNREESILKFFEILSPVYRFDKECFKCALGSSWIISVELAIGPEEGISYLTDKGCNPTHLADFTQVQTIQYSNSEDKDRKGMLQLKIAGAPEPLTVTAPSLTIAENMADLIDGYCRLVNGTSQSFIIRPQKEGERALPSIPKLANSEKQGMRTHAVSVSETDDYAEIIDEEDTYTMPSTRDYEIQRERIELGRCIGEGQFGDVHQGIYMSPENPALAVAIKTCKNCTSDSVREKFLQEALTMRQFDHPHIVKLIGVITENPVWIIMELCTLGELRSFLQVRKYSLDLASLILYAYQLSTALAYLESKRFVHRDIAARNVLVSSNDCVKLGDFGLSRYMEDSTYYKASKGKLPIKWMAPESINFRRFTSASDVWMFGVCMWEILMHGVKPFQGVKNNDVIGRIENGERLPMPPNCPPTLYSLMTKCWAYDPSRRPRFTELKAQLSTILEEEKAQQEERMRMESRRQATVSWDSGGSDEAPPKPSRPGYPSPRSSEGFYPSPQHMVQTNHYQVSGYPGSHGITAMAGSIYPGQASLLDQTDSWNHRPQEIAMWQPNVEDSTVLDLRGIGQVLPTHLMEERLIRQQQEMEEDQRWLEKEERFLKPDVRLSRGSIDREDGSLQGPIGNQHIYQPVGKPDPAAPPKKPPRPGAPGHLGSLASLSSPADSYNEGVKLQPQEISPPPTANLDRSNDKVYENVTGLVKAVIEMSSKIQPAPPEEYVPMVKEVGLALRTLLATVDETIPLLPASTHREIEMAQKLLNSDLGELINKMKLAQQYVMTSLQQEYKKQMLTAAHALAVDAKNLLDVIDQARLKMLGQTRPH
Sequence of Concanavalin-A (Canavalia ensiformis) (P02866 whole entry, looked up): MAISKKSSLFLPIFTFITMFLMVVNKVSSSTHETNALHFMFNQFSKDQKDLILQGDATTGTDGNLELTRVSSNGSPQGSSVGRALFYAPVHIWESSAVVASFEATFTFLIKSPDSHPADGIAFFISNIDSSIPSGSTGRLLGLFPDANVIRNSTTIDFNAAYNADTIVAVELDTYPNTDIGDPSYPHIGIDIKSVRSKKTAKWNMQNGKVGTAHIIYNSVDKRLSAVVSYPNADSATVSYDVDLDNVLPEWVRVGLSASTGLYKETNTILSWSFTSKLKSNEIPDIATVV
Sequence of Albumin (Bos taurus) (P02769 whole entry, looked up): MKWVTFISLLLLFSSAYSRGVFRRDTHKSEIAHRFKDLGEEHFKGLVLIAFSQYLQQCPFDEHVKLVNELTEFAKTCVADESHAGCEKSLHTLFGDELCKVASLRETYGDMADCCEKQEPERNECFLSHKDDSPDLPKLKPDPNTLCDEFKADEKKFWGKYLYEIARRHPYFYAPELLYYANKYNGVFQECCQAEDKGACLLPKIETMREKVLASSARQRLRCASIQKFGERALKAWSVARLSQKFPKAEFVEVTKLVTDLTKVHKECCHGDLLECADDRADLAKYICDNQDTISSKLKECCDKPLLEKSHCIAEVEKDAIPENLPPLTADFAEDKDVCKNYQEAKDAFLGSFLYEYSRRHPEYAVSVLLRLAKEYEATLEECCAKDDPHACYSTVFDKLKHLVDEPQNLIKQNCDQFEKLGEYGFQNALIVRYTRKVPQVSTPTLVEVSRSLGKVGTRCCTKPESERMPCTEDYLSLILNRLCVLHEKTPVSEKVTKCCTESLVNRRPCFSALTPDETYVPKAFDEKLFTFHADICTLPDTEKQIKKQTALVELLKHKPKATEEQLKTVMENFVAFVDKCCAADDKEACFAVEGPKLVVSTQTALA

SMILES	composite z-score (Albumin (Bos taurus))	composite Z-score [1]	composite z-score [2]	composite z-score [3]	composite z-score [4]	composite z-score [5]	composite z-score [6]	composite z-score (Sam68 (KHDRBS1))	composite z-score [7]	composite z-score [8]	composite z-score [9]	composite z-score [10]	composite z-score [11]	composite z-score [12]	composite z-score [13]	composite z-score [14]	z-score [15]	composite z-score (Lefty1)	composite z-score [16]	z-score [17]
CCCCCCc1nc(CCCc2cc3c(c(CCCCCC)n2)[Si](C(C)C)(C(C)C)OC3)cc2c1[Si](C(C)C)(C(C)C)OC2	-1.17	-0.295 (inactive)	-0.0427	-0.0649	-0.567	0.111	0.0313	-0.641	0.21	-0.569	-0.658	-1.19	-0.0475	-1.14	0.597	-0.13	0.531	0.0479	-0.973	0.651 (inactive)
CCCCC=C[C@@H](NC(=O)c1ccco1)c1ccccc1	0.844	-0.474 (inactive)	-0.0947	-0.0419	-0.406	0.0455	-0.358	-0.708	-0.134	1.01	0.34	-1.19	-0.0668	1.01	0.487	0.133	-0.881	-0.337	0.653	2.18 (inactive)
COCCOC(=O)N1C(=O)[C@@]2(c3cc(C#CCNC(N)=O)ccc31)[C@H](c1ccc(O)cc1)N1[C@H](c3ccccc3)[C@H](c3ccccc3)OC(=O)[C@H]1[C@@H]2C(=O)Nc1nc2ccccc2s1	0.0631	-0.162 (inactive)	0.111	-0.0432	0.266	1.17	0.243	0.942	0.554	1.09	0.0698	0.967	0.387	0.558	1.33	1.2	-1.91	0.851	0.785	-2.38 (inactive)
C=CC(COC(C)=O)NS(=O)(=O)c1ccc(Br)cc1 (stereo not given)	-0.68	0.0518 (inactive)	-0.0337	-0.133	-0.0235	-0.01	0.0423	0.591	0.912	0.682	0.192	0.971	-0.271	0.596	0.902	0.608	0.499	0.673	0.0285	-0.481 (inactive)
CC(=CC1CCCCC1)[C@@H](NC(=O)c1ccc(C(F)(F)F)cc1)c1ccc(-c2ccccc2)cc1	0.938	-0.193 (inactive)	-0.0311	0.0181	-0.0824	-0.261	-0.223	-0.946	-0.371	-0.0536	-0.453	-0.753	-0.708	-0.134	-0.136	-0.58	-0.269	-0.795	0.165	1.25 (inactive)
CC(C)Cc1ccc(CN2CC[C@@H](NS(=O)(=O)c3ccccc3)C2)cc1	-0.623	0.119 (inactive)	-0.187	-0.173	-0.114	0.48	0.0054	0.532	0.449	-0.36	0.441	-0.593	-0.0553	-1.02	0.797	-0.0321	-0.641	0.477	-0.654	0.826 (inactive)
CS(=O)(=O)CCOC(=O)C1=CC(c2ccc(CO)cc2)=CC(C2CC2)N(Cc2cc3c(cc2Br)OCO3)C=C1C(=O)OCCS(C)(=O)=O (stereo not given)	0.381	-0.0662 (inactive)	0.143	-0.0902	0.618	2.29	0.487	1.3	0.37	0.927	1.92	1.21	0.608	0.896	0.678	0.763	2.44	1.09	0.953	-1.51 (inactive)
O=C1O[C@H](c2ccccc2)[C@H](c2ccccc2)N2[C@H]1[C@@H](C(=O)O)[C@]1(C(=O)Nc3ccc(C#CC4(O)CCCCCC4)cc31)[C@H]2c1ccc(OCCO)cc1	0.906	-0.0503 (inactive)	0.0876	-0.0727	0.672	2.58	0.78	1.29	-0.862	1.06	1.5	1.25	0.115	0.979	0.196	-0.333	-1.42	0.473	0.942	-2.75 (inactive)
C=CCOC(=O)[C@H]1[C@@H]2C(=O)O[C@@H](c3ccccc3)[C@@H](c3ccccc3)N2[C@@H](c2ccc(OCCOC(=O)[C@@H]3C[C@@H]4C(=O)N5CCC[C@H]5C(=O)N4[C@@H]3c3ccc(O)cc3)cc2)[C@]12C(=O)Nc1ccccc12	-0.854	0.0088 (inactive)	0.299	-0.104	0.268	1.36	0.261	1.33	1.03	0.93	1.16	1.18	0.109	0.655	1.39	1.35	-1.19	1.04	0.77	-0.354 (inactive)
Cc1ccc(F)cc1S(=O)(=O)N[C@@H]1CCN(Cc2ccc(-c3ccccc3)cc2)C1	0.413	-0.569 (inactive)	-0.126	-0.0598	0.482	0.249	0.625	0.581	0.776	-0.0888	-0.0798	0.517	0.377	-0.0516	0.646	0.424	0.225	0.292	-0.108	0.715 (inactive)
C=C(CCCC)/C(=C/C[C@H](OC(C)=O)c1ccc(CO)o1)c1cnc2ccccc2c1	0.475	-1.16 (inactive)	0.0282	-0.14	0.73	0.612	-0.193	1.05	0.968	0.931	0.867	1.18	-0.0622	0.713	1.27	1.18	-0.566	1.29	1.18	-1.88 (inactive)
Cc1ccc(S[C@]2(C(=O)NCc3ccccc3)CC(=O)N(Cc3ccccc3Cl)[C@@H]2c2ccc(CO)cc2I)cc1	0.451	-0.422 (inactive)	-0.275	-0.198	0.721	0.616	0.198	-0.414	-1.03	-0.139	2.92	-0.162	-0.0602	0.999	0.0508	-0.871	0.00439	-0.366	0.947	0.831 (inactive)
COc1ccc(C(O)C2C=CC3C(=O)NC(=O)C3N2Nc2ccccn2)cc1OCc1ccccc1 (stereo not given)	0.68	0.0296 (inactive)	0.089	-0.0308	0.855	1.76	0.759	-0.255	0.0961	0.212	0.834	0.502	-0.0511	0.816	-0.101	-1.37	1.73	-0.168	0.532	0.24 (inactive)
CC(C)=CCCC(C)=CC(O)C1C=CC2C(=O)N(c3ccccc3)C(=O)C2N1Nc1ccccc1 (stereo not given)	0.977	-0.0662 (inactive)	0.461	0.251	0.646	1.52	0.78	1.27	-0.0528	1.14	1.79	1.18	0.63	1.01	1.14	0.227	-0.773	0.16	1.3	0.0145 (inactive)
COc1ccc(CCN2C(=O)[C@@]3(Cc4ccccc42)c2ccccc2C(=O)N(Cc2ccccc2Cl)[C@H]3c2ccc(CO)cc2)cc1	-0.091	-0.0503 (inactive)	-0.125	-0.137	0.855	-0.247	0.296	-0.383	-1.06	-0.199	-1.74	-1.3	-0.657	-0.953	-1.1	-0.157	-0.599	-1.17	-0.0043	-0.822 (inactive)
N#Cc1ccc(NN2C(C(O)c3ccc([N+](=O)[O-])cc3)C=CC3C(=O)N(c4ccccc4)C(=O)C32)cc1 (stereo not given)	0.552	0.156 (inactive)	0.0847	0.181	0.758	2.75	0.833	1.3	0.0881	0.647	0.728	1.24	0.943	0.619	0.717	-0.0956	-0.257	-0.269	0.998	0.843 (inactive)
CCCCCCCCCCC(O)C1C=CC2C(=O)N(Cc3ccccc3)C(=O)C2N1n1cnnc1 (stereo not given)	0.834	0.797 (inactive)	0.435	0.0605	0.485	1.1	0.687	1.11	-0.686	1.04	-0.244	0.812	0.656	0.532	-0.238	-0.982	-1.27	0.486	0.493	0.892 (inactive)
